Several values for one entry are separate records, joined by “and”; a condition that tells them apart may be missing. Equal values may be shown once. The campaign covered roughly 73,000 compounds. About 2,500 (3.4%) were called active. Another 7% or so got no clear call; they are omitted. This is one part of a sample in which actives are shown more often than they occur. Values without a mark were called inactive. Calls come from the whole dose curve; as a rule, active = well fitted inhibition curve with a large enough effect; inconclusive = small, poorly fitted or top-dose-only effect; inactive = no such curve, though single readings can be large or run the other way.
Molecular target: 3-hydroxyacyl-CoA dehydrogenase type-2 (Homo sapiens) (UniProt Q99714)
Sequence (Q99714 whole entry, looked up): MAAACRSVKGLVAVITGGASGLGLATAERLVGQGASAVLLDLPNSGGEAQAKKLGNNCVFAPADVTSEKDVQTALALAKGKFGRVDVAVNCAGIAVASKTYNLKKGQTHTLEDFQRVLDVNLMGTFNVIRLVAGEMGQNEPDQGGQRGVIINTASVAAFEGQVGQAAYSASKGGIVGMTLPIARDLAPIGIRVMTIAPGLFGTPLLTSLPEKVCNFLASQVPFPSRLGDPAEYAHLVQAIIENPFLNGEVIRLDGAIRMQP
Sequence (Q99714 whole entry, looked up): as above
Assay: qHTS Assay for Inhibitors of HADH2 (Hydroxyacyl-Coenzyme A Dehydrogenase, Type II); note: nearly all actives have a fitted effect of over 60% in size
Conditions: recombinant HADH2, NADH fluorescence, beta-hydroxybutyryl-CoA; series mostly up to 57.1 µM; activity change, negative = inhibition: at the top concentration
How it was run: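 NADH fluorescence (ex 360/em 450 nm) read every 30 s for 4 min; activity taken as last-minus-first time point difference. Enzyme 20 nM, NAD+ 1 mM, beta-hydroxybutyryl-CoA 90 uM, pH 9.0 Tris buffer.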
% is set by controls: 0 for no effect and ±100 for the full control effect; potency is the fitted concentration of half-maximal effect.

Q: With `Cc1cc(N2CCCCC2)nc2ccc(Cc3ccc4nc(N5CCCCC5)cc(C)c4c3)cc12` as the molecule, how does the activity change, negative = inhibition read?
A: Its activity change, negative = inhibition is 1.3% [at 11.4 µM].

Q: How did the “activity change, negative = inhibition” value turn out when `O=C(O)c1ccc(-n2cccc2)cc1O` was run?
A: Its value is -14.7%.

Q: `CCCCC/C=C/C=C/C=O` was tested. Which “activity change, negative = inhibition” value did it give?
A: Its value is -1.37%.

Q: How did the activity change, negative = inhibition turn out when `O=C1[C@H]2[C@H]3[C@H](O)[C@H](O)C/C(=N/OCc4ccccc4)[C@H]3CC[C@@H]2C(=O)N1Cc1ccccc1` was run?
A: The activity change, negative = inhibition was -3.88% [at 11.4 µM].

Q: For `Cc1csc(NC(=O)NC2(C(F)(F)F)Oc3ccccc3O2)n1`, which Potency is on record?
A: Its Potency is 2 µM (active).

Q: Which activity change, negative = inhibition does the source give for `COc1ccc(/C=C/NC(=O)c2ccc(OC)cc2)cc1` here?
A: The activity change, negative = inhibition was -13.3% [at 11.4 µM].

Q: For `Cn1c(=S)c2[nH]c(SCCCc3ccccc3)nc2n(C)c1=O`, which activity change, negative = inhibition is on record?
A: Its activity change, negative = inhibition is 7.85% [at 11.4 µM].

Q: Which “activity change, negative = inhibition” value does the source give for `COc1ccc(-c2nnc(SCC(=O)c3cccs3)o2)c(OC)c1` here?
A: The value was 16.5%.

Q: `CC(C)c1ccc2c([Si](C)(C)C)c3c(nc2c1)-c1cccc(=O)n1C3` was tested. Which “activity change, negative = inhibition” value did it give?
A: Its value is 34.4%.

Q: With `Cc1nc(C)c(C(=O)Nc2cccc(C)c2C)o1` as the molecule, how does the Potency read?
A: Its Potency is 10 µM (active).

Q: For `Cc1c(O)c(Br)c(C)c(O)c1Br` (tested in a mixture with another compound), which Potency is on record?
A: The Potency was 0.398 µM (active).

Q: How did the “activity change, negative = inhibition” value turn out when `CC(C)[C@@H](OCc1ccccc1)[C@H](C)/C=N\OC[C@@H](C)[C@H](OCc1ccccc1)C(C)C` was run?
A: Its value is 1.49% [at 11.4 µM].

Q: `Cc1cccc(-n2c(N)c(C(=O)N3CCN(C)CC3)sc2=S)c1` was tested. Which Potency did it give?
A: Its Potency is 0.631 µM (active).

Q: With `CC(NCCO)C(=O)C12CC3CC(CC(C3)C1)C2` (stereo unspecified) as the molecule, how does the Potency read?
A: The Potency was 31.6 µM (active).

Q: How did the Potency turn out when `CCn1c(=N)c(C(=O)NCCCOC)cc2c(=O)n3cccc(C)c3nc21` was run?
A: Its Potency is 3.98 µM (active).

Q: For `N[C@@H](C(=O)O)c1ccc(P(=O)(O)O)cc1`, which “activity change, negative = inhibition” value is on record?
A: Its value is 11%.

Q: How did the activity change, negative = inhibition turn out when `CO[C@@H]1COC(=O)C/C=C\[C@H](C)[C@@H](NS(=O)(=O)c2ccc(C)cc2)COC(=O)C/C=C\[C@@H]1C` was run?
A: The activity change, negative = inhibition was 6.59% [at 11.4 µM] and 13.2% [at 11.4 µM].

Q: For `Fc1ccc(-c2ccc(-c3nn4c(-c5ccco5)nnc4s3)o2)cc1`, which “activity change, negative = inhibition” value is on record?
A: The value was -24.2%.

Q: With `CCOc1cc(C2C(C(=O)OC)=CN(C3CCCC3)C=C2C(=O)OC)cc(Br)c1O` as the molecule, how does the “activity change, negative = inhibition” value read?
A: Its value is 106%.

Q: With `Oc1c(Cl)cc(Cl)c(Cl)c1Cc1c(O)c(Cl)cc(Cl)c1Cl` as the molecule, how does the Potency read?
A: Its Potency is 7.94 µM (active).

Q: How did the “activity change, negative = inhibition” value turn out when `COC(=O)[C@@]1(Cc2ccc(F)cc2)[C@H]2c3cc(C(=O)N4CCCC4)n(Cc4ccc(OC(F)(F)F)cc4)c3C[C@H]2CN1C(=O)c1ccccc1` was run?
A: The value was 19.7%.

Q: For `O=C(Nc1nc(-c2ccncc2)cs1)C1COc2ccccc2O1` (stereo unspecified), which Potency is on record?
A: The Potency was 1 µM (active).

Q: `CCOC(=O)Cc1csc(NC(=O)Nc2ccccc2)n1` was tested. Which “activity change, negative = inhibition” value did it give?
A: The value was -0.891%.

Q: For `O=C(c1ccc(F)cc1)C1CCN(CCCCc2ccccc2)CC1`, which “activity change, negative = inhibition” value is on record?
A: The value was 9.57%.

Q: With `O=C(Nc1cccnc1)c1ccc2c(c1)OCO2` as the molecule, how does the “activity change, negative = inhibition” value read?
A: Its value is -0.811%.

Q: With `CCCc1[nH]nc2c1C(C1CC=CCC1)C(C#N)=C(N)O2` (stereo unspecified) as the molecule, how does the “activity change, negative = inhibition” value read?
A: Its value is -5.39%.

Q: For `CN1CCc2nc(-c3ccccc3)c(-c3ccccc3)cc2C1`, which activity change, negative = inhibition is on record?
A: The activity change, negative = inhibition was -8.44% [at 11.4 µM].

Q: With `CC(C)c1cc(CN(C)C)c(O)c(C(C)(C)C)c1` as the molecule, how does the activity change, negative = inhibition read?
A: Its activity change, negative = inhibition is -0.755% [at 11.4 µM].

Q: Which “activity change, negative = inhibition” value does the source give for `COc1ccc(-n2c(C)cc(C(=O)CSc3nnc(-c4cccs4)o3)c2C)cc1` here?
A: The value was -5.17%.

Q: With `CC(C)[C@@H](CC(=O)N[C@@H]1CCNC[C@H]1C(=O)N[C@H](CC(=O)N[C@@H](CCC(=O)O)CC(=O)O)Cc1ccccc1)NC(=O)C[C@H](CO)NC(=O)[C@@H]1CNCC[C@H]1N` as the molecule, how does the “activity change, negative = inhibition” value read?
A: The value was -15.2%.

Q: How did the Potency turn out when `CC(=O)OCCC(C)C` was run?
A: The Potency was “inactive”.

Q: How did the activity change, negative = inhibition turn out when `C/C(CCN1CCc2nc(-c3ccccc3)c(-c3ccccc3)cc2C1)=N\O[C@@H](C)c1cn([C@@H]2COC[C@@H]2O)nn1` was run?
A: The activity change, negative = inhibition was -0.942% [at 11.4 µM].

Q: How did the Potency turn out when `CCCc1[nH]nc2c1C(c1ccc(Br)s1)C(C#N)=C(N)O2` (stereo unspecified) was run?
A: The Potency was 10 µM (active).

Q: For `Cc1c(C(=O)N2CCOCC2)[nH]c2ccc(OCc3ccccc3)cc12`, which “activity change, negative = inhibition” value is on record?
A: Its value is -11.1%.

Q: How did the “activity change, negative = inhibition” value turn out when `O=C(Cn1c(=O)sc2ccccc21)Nc1nc2c(s1)CCCC2` was run?
A: The value was -1.57%.

Q: Which “activity change, negative = inhibition” value does the source give for `O=C(c1ccncc1)N1CCC2(CCN(Cc3cc(C(F)(F)F)cc(C(F)(F)F)c3)CC2)CC1` here?
A: Its value is -3.48%.

Q: For `COc1ccc(-c2nc3cnc(Oc4ccccc4)nc3n(Cc3cccs3)c2=O)cc1`, which “activity change, negative = inhibition” value is on record?
A: The value was 0.264%.

Q: `COC(=O)C1(Cc2ccccc2)C=C2C(=C(C)C(=O)C2C)CN1` (stereo unspecified) was tested. Which “activity change, negative = inhibition” value did it give?
A: The value was -6.45%.

Q: With `CC1(CCC(=O)OC2CCCCC2)OCCO1` as the molecule, how does the activity change, negative = inhibition read?
A: Its activity change, negative = inhibition is -20.4% [at 11.4 µM].

Q: For `CC(C)C1N=C2c3ccccc3N=C(SCC(=O)c3ccc(O)c(O)c3)N2C1=O` (stereo unspecified), which “activity change, negative = inhibition” value is on record?
A: The value was -14.9%.

Q: Which “activity change, negative = inhibition” value does the source give for `COC(=O)C1=CN(C)C=C(C(=O)OC)C1c1ccc(Cl)cc1Cl` here?
A: Its value is 16.3%.

Q: How did the Potency turn out when `CN(c1ccccc1)c1ccc(/C=c2\s/c(=C(/C#N)C(=O)C(C)(C)C)n(Cc3ccco3)c2=O)cc1` was run?
A: The Potency was “inactive”.

Q: `CC(Sc1nc2ccccc2c(=O)n1Cc1ccco1)C(=O)c1ccccc1` (stereo unspecified) was tested. Which “activity change, negative = inhibition” value did it give?
A: The value was 0.159%.

Q: How did the “activity change, negative = inhibition” value turn out when `CCN1C(=O)/C(=C\N2CCN(c3cccc(Cl)c3)CC2)SC1=S` was run?
A: The value was -1.99%.

Q: How did the “activity change, negative = inhibition” value turn out when `COC(=O)[C@@]1(Cc2ccc(OC)cc2)[C@H]2c3cc(C(=O)N4CCCC4)n(Cc4ccc(C(F)(F)F)nc4)c3C[C@H]2CN1C(=O)c1ccccc1` was run?
A: The value was 3.4%.

Q: How did the “activity change, negative = inhibition” value turn out when `CCN1C(=O)/C(=C\N2CCN(c3ccccc3)CC2)SC1=S` was run?
A: The value was -0.798%.

Q: `CCCCC[C@H](O)CCCC(=O)O` was tested. Which “activity change, negative = inhibition” value did it give?
A: The value was 0.156%.

Q: How did the “activity change, negative = inhibition” value turn out when `O=c1c(-c2ccc(F)cc2)nc2cncnc2n1-c1ccccc1` was run?
A: The value was -15.3%.

Q: `N#Cc1ccc(CN2CCCC3(CCN(C(=O)c4ccco4)CC3)C2)cc1` was tested. Which “activity change, negative = inhibition” value did it give?
A: The value was -3.04%.

Q: With `O=C(O)c1c(Br)c(Br)c(Br)c(Br)c1C1c2ccc(O)cc2Oc2cc(O)ccc21` as the molecule, how does the Potency read?
A: The Potency was 1.58 µM (active).

Q: How did the Potency turn out when `Cc1cccn2c(=O)c3cc(C#N)c(=NC(=O)c4cccnc4)n(CC4CCCO4)c3nc12` (stereo unspecified) was run?
A: The Potency was 25.1 µM (active).

Q: `Cc1ccnc(N)c1` was tested. Which “activity change, negative = inhibition” value did it give?
A: The value was 10.4%.

Q: `Cc1csc(NC(=O)CN2CCCCCC2)n1` was tested. Which “activity change, negative = inhibition” value did it give?
A: Its value is -0.72%.

Q: With `Fc1ccc(-c2nnc(CSc3nnc(-c4ccc5c(c4)OCO5)o3)o2)cc1` as the molecule, how does the “activity change, negative = inhibition” value read?
A: The value was 6.68%.

Q: How did the Potency turn out when `CCC(=O)Nc1ccc(C(=O)Nc2ccc3c(c2)C(=O)N(CC2CCCO2)C3=O)cc1` (stereo unspecified) was run?
A: Its Potency is 10 µM (active).

Q: With `Cc1cc(C)c2nc3c(c([C@H](O)[C@@H]4CCCCN4)c2c1)CC/C3=C/c1ccc(Cl)cc1` as the molecule, how does the activity change, negative = inhibition read?
A: The activity change, negative = inhibition was 12.8% [at 11.4 µM].

Source: PubChem BioAssay AID886 (National Center for Advancing Translational Sciences (NCATS), 2007)
